Data reported in the supplement of paper PMC3545927.
Some of the results follow. The hit rate among all sequences tested is not known here.

B1: HC739 (peptide)
chain: CAPISYLKGSAGNASASA
B2: FS-1648 (peptide)
chain: CAPISRPRRRAGNASASA
B3: FS-436 (peptide)
chain: CAGSPRPRRRAGNASASA
B4: FS-815 (peptide)
chain: CALAARPRRRAGNASASA
B5: HC2189 (peptide)
chain: CAEVYTSTWVAGNASASA
B6: HC2457 (peptide)
chain: CAESEVPCHRAGNASASA
B7: HC1685 (peptide)
chain: CAMLECSQHLAGNASASA
B8: HC1102 (peptide)
chain: CALPAILSPGAGNASASA
B9: HC58 (peptide)
chain: CATTPNSGSWAGNASASA
B10: FS-691 (peptide)
chain: CAMLRRTKRGAGNASASA
B11: FS-89 (peptide)
chain: CASADLVVRGAGNASASA
B12: FS-1280 (peptide)
chain: CASHLRVKRGAGNASASA
B13: FS-1354 (peptide)
chain: CAKYGRVKRGAGNASASA
B14: FS-364 (peptide)
chain: CAMDARHKRGAGNASASA
B15: FS-1335 (peptide)
chain: CAHFQRVKRGAGNASASA
B16: HC1888 (peptide)
chain: CATTPCSWSWAGNASASA
B17: HC716 (peptide)
chain: CAWPAPQGSRAGNASASA
B18: HC263 (peptide)
chain: CANDCPNSSIAGNASASA
B19: FS-3119 (peptide)
chain: CARVLRENGKAGNASASA
B20: FS-1757 (peptide)
chain: CARNKRESGKAGNASASA
B21: FS-2727 (peptide)
chain: CARNKREDRTAGNASASA
B22: FS-1888 (peptide)
chain: CAREKRKNRTAGNASASA
B23: FS-2914 (peptide)
chain: CAREKKVTRTAGNASASA
B24: HC1133 (peptide)
chain: CATAILSSLTAGNASASA
B25: HC333 (peptide)
chain: CALDMIAGAHAGNASASA
B26: HC89 (peptide)
chain: CAVVCHSMSYAGNASASA
B27: HC1153 (peptide)
chain: CACEVLSDFKAGNASASA
B28: FS-984 (peptide)
chain: CADNKRMARNAGNASASA
B29: HC1438 (peptide)
chain: CADTTIMAKNAGNASASA
B30: FS-475 (peptide)
chain: CAPNSRLARNAGNASASA
B31: FS-211 (peptide)
chain: CAAASRLARGAGNASASA
B32: FS-466 (peptide)
chain: CANGFRHARNAGNASASA
B33: FS-2387 (peptide)
chain: CARVKRSPGLAGNASASA
B34: FS-2317 (peptide)
chain: CARVKRDLVLAGNASASA
B35: FS-2726 (peptide)
chain: CARNKKDVNLAGNASASA
B36: HC974 (peptide)
chain: CARLGAVQNEAGNASASA
B37: FS-1977 (peptide)
chain: CARVKRSLGEAGNASASA
B38: FS-2916 (peptide)
chain: CARELRQLMEAGNASASA
B39: FS-2618 (peptide)
chain: CARVKRVLMGAGNASASA
B40: FS-2045 (peptide)
chain: CARLYRSLGEAGNASASA
B41: FS-3136 (peptide)
chain: CASKKRSNGLAGNASASA
B42: HC257 (peptide)
chain: CAQVRNSTGLAGNASASA
B43: HC1150 (peptide)
chain: CADIWDWICEAGNASASA
B44: HC146 (peptide)
chain: CAEVVTFTWVAGNASASA

Target: furin, P09958
Sequence (P09958 whole entry): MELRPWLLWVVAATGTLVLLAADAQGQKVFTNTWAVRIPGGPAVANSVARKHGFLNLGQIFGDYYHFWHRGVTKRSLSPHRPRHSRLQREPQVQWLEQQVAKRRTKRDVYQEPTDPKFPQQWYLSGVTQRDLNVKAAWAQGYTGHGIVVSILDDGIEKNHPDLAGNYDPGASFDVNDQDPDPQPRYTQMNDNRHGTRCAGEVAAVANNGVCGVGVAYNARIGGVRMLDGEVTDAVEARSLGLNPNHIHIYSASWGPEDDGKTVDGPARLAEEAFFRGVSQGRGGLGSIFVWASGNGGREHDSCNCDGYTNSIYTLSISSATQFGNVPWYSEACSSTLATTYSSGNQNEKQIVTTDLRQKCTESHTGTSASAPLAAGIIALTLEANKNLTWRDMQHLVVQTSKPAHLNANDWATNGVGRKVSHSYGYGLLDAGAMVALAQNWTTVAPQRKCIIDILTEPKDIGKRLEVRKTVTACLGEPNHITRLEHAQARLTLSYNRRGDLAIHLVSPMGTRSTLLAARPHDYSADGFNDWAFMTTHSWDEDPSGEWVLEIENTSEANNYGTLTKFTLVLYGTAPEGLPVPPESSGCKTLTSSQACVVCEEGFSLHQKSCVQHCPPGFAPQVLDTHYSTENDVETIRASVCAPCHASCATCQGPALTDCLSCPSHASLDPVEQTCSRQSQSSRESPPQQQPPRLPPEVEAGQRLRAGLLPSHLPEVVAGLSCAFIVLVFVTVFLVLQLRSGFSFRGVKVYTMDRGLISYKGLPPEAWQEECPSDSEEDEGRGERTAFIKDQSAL
Experiment: furin cleavage Z-score vs untreated control; higher = more cleavage, active = 3.5 or more, inactive = 1 or less, 8 variable residues between constant flanks
Summary of the method: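 In 50 mM HEPES pH 7.5 with CaCl2 and NaCl, purified furin was incubated with bead-anchored 8-mer peptide–cDNA fusions at 1:10 enzyme:substrate in 0.01 ml. Incubation times were 7.5, 15 and 30 min. DNA set free by cleavage was adapter-tagged by PCR and sequenced, with read counts taken as abundance. Log counts relative to furin-free reactions, after lowess adjustment and median absolute deviation scaling, form the cleavage Z-score.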

Sequence	furin cleavage Z-score (7.5 min)	furin cleavage Z-score (15 min)	furin cleavage Z-score (30 min)
B1	0.299 (inactive)	-0.469 (inactive)	-0.42 (inactive)
B2	7.6 (active)	8.41 (active)	6.07 (active)
B3	7.08 (active)	9.3 (active)	7.64 (active)
B4	4.52 (active)	6.47 (active)	5.7 (active)
B5	0.0489 (inactive)	-1.01 (inactive)	-0.826 (inactive)
B6	-0.0892 (inactive)	0.0197 (inactive)	0.878 (inactive)
B7	-0.00687 (inactive)	-0.291 (inactive)	-0.319 (inactive)
B8	-0.355 (inactive)	-0.501 (inactive)	-0.653 (inactive)
B9	-0.658 (inactive)	-1.14 (inactive)	-1.83 (inactive)
B10	-0.133 (inactive)	-0.069 (inactive)	0.376 (inactive)
B11	0.299 (inactive)	-0.542 (inactive)	-0.0754 (inactive)
B12	7.98 (active)	7.64 (active)	6.42 (active)
B13	0.448 (inactive)	0.71 (inactive)	0.194 (inactive)
B14	6.41 (active)	8.49 (active)	7.7 (active)
B15	7.42 (active)	6.93 (active)	6.76 (active)
B16	-2.26 (inactive)	-1.57 (inactive)	0.135 (inactive)
B17	1.18	-0.57 (inactive)	0.187 (inactive)
B18	0.567 (inactive)	0.0331 (inactive)	-0.164 (inactive)
B19	0.679 (inactive)	-0.235 (inactive)	0.807 (inactive)
B20	8.44 (active)	9.42 (active)	7.75 (active)
B21	11.9 (active)	12.6 (active)	8.05 (active)
B22	0.751 (inactive)	1.62	-0.32 (inactive)

Sequence	furin cleavage Z-score (7.5 min)	furin cleavage Z-score (15 min)	furin cleavage Z-score (30 min)
B23	-1.91 (inactive)	-0.133 (inactive)	0.367 (inactive)
B24	-0.0959 (inactive)	1.64	1.05
B25	-0.265 (inactive)	-1.79 (inactive)	0.6 (inactive)
B26	-0.697 (inactive)	-0.997 (inactive)	-0.52 (inactive)
B27	-1.16 (inactive)	-1.03 (inactive)	0.3 (inactive)
B28	5.12 (active)	6.32 (active)	6.33 (active)
B29	1.51	-0.0215 (inactive)	0.93 (inactive)
B30	6.58 (active)	6.13 (active)	6.41 (active)
B31	0.553 (inactive)	1.11	0.636 (inactive)
B32	-0.528 (inactive)	-0.454 (inactive)	-0.259 (inactive)
B33	10.4 (active)	10.3 (active)	9.1 (active)
B34	8.24 (active)	11 (active)	9.42 (active)
B35	0.881 (inactive)	0.588 (inactive)	0.399 (inactive)
B36	-1.44 (inactive)	-1.09 (inactive)	-2.56 (inactive)
B37	10.7 (active)	12.6 (active)	9.34 (active)
B38	0.168 (inactive)	-0.988 (inactive)	-1.36 (inactive)
B39	-0.934 (inactive)	-0.615 (inactive)	-0.629 (inactive)
B40	1.86	4.55 (active)	4.61 (active)
B41	-1.83 (inactive)	0.376 (inactive)	2.11
B42	-0.176 (inactive)	1.49	0.103 (inactive)
B43	-0.513 (inactive)	-0.19 (inactive)	-1.62 (inactive)
B44	-0.177 (inactive)	-1.31 (inactive)	-0.383 (inactive)
